# Where “and” joins values, the source holds several entries; their conditions need not be identical. Identical values can stand only once. The campaign covered roughly 310,000 compounds. About 17,000 (5.5%) were called active. Inconclusive results (about 11%) are left out. Calls come from the whole dose curve; as a rule, active = well fitted inhibition curve with a large enough effect; inconclusive = small, poorly fitted or top-dose-only effect, or effect the other way; inactive = no such curve, though single readings can be large or run the other way. The full list was thinned out, with actives kept by preference. A structure can be active in one record and inactive in another.
# Biological target: Nuclear receptor ROR-gamma (Mus musculus) (UniProt P51450)
# Sequence (P51450 whole entry, looked up): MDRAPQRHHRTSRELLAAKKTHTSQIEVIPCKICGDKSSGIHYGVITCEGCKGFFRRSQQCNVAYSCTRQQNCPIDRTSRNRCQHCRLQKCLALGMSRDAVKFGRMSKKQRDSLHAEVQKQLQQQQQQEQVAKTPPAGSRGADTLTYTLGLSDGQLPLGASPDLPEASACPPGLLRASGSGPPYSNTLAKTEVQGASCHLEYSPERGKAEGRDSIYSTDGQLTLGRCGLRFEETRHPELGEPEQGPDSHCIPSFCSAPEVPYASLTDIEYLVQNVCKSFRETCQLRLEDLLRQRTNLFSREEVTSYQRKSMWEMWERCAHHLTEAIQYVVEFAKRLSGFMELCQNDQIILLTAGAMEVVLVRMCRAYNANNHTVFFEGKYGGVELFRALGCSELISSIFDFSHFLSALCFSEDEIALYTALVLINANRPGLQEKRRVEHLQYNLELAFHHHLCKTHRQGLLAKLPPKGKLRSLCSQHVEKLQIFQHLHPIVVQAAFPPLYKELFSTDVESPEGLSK
# Experiment: qHTS for inhibitors of ROR gamma transcriptional activity; note: nearly all actives have a fitted effect of over 60% in size
# Details: Drosophila S2 Gal4-RORgamma UAS-luciferase reporter, 20 h; series mostly up to 53.6 µM; activity change, negative = inhibition: at the top concentration
# Source text: NIH Molecular Libraries Probe Production Network [MLPCN] NIH Chemical Genomics Center [NCGC] MLPCN Grant: R03 DA026211-01 Assay Provider: Dan Littman, New York University Assay Overview: The retinoic acid-related orphan receptor (ROR) gamma is a transcription factor that has a central role in the differentiation of Th17 cells, a subset of T helper cells that secrete the inflammatory cytokines IL-17, IL-17F, and IL-22. Th17 cells have been implicated in graft versus host disease, autoimmune disease and asthma. ROR gamma is induced in naive T helper cells in the presence of TGF-beta combined with IL-6, IL-21, or IL-23, and thereafter directs the expression of the Th17 lineage cytokines. To study the mechanism of action of ROR gamma, an insect cell-based assay was screened. This Drosophila Schneider cell line was stably transfected with two vectors: a gene expressing a fusion of the Gal4 DNA binding domain and ROR gamma transactivation domain under the control of the metallothionine promoter and a Photinus luciferase reporter regulated by the Gal4 binding site enhancer, UAS. […] Small molecule inhibitors of ROR gamma activity are detected by a decrease in luciferase reporter activity.
# Assay Protocol Summary: For screening, 600 cells in 4 uL/well were dispensed into white solid 1536-well plates (Grenier) using a solenoid-based dispenser. Following transfer of 23 nL compound or DMSO vehicle by a pin tool, the plates were incubated 1 hr at ambient temperature, and 1 uL/well copper sulfate (700 uM final concentration) was added. The plates were centrifuged 15 s at 1000 RPM and incubated 20 hr at ambient temperature. After addition of 1.5 uL Photinus luciferase detection reagent, the plates were incubated 10 min at ambient temperature and then read by an ViewLux (Perkin Elmer) to detect luminescence. Keywords: NIH Roadmap, MLPCN, MLI, MLSMR, qHTS, NCGC, qHTS, nuclear hormone receptor, retinoic acid-related orphan receptor, ROR gamma
# % is set by controls: 0 for no effect and ±100 for the full control effect; potency is the fitted concentration of half-maximal effect.
SMILES,"activity change, negative = inhibition",Potency
Cc1ccc(C(=O)Nc2nnc(-c3cccs3)s2)cc1C,1.53% (inactive),
CCN(CC)S(=O)(=O)c1ccc(NC(=O)c2cnc(C)cn2)cc1,3.56% (inactive),
CS(=O)(=O)N(CC(=O)N1CCOCC1)c1cccc(Cl)c1Cl,-9.65% (inactive),
N#C/C(=C(/O)COC(=O)COc1ccc(Cl)cc1)c1nc2ccccc2[nH]1,,8.91 µM (active)
COc1cc(/C=C2/C(=O)ON=C2C)ccc1OCc1ccccc1F,,10 µM (active)
C=CCn1c(-c2ccc3[nH]c(C)c(C)c3c2)n[nH]c1=S,,5.62 µM (active)
O=C(NCc1ccccn1)[C@]1(C(F)(F)F)C[C@H](CCc2ccccc2)CCCO1,4.22% (inactive),
CCCNC(=S)N1CCC(NC(=O)c2ccc(OC)cc2)CC1,25.5% (inactive),
O=C(CCCN1C(=O)/C(=C\c2ccccc2)SC1=S)Nc1ccccc1O,-38.6% (inactive),
Cn1c(Nc2ccccc2)cc(=O)n(C)c1=O,-4.42% (inactive),
O=C(Cn1nnc(-c2ccccc2)n1)N/N=C/c1ccc(-c2ccc(Cl)cc2)o1,,7.08 µM (active)
COCc1nc2ccccc2n1Cc1ccccc1Br,,6.31 µM (active)
O=C(NC(=S)NC1CCSC1=O)c1ccccc1F (stereo unspecified),-29.6% (inactive),
COc1ccc(C(=O)N/N=c2\oc3ccccc3cc2C(N)=O)cc1,2.29% (inactive),
CCCCSc1nnc(-c2ccc(NC(=O)CC)cc2)n1C,27.9% (inactive),
N#CC1=C(SCc2ccc(C#N)cc2)N=C(N)C(c2nc(-c3ccccc3)cs2)C12CCCCC2 (stereo unspecified),,11.2 µM (active)
CCC(CC)c1nnc(NC(=O)C2CCN(C(=O)c3ccco3)CC2)s1,35.8% (inactive),
CCOc1ccccc1OCCCNCc1ccccc1,-1.61% (inactive),
COc1cc(SC)ccc1C(=O)Nc1cc(C)ccn1,,6.31 µM (active)
COc1ccc(Cn2c(=O)cc(C)[nH]c2=S)cc1,,11.2 µM (active)
Cc1ccc(C(=O)N/C(=C\c2cn(S(=O)(=O)N(C)C)c3ccccc23)C(=O)N2CCCC2)cc1,12.2% (inactive),
Cc1ccc(C(=O)NC2CCN(C(=O)Nc3ccccc3Cl)CC2)cc1,-3.35% (inactive),

SMILES,"activity change, negative = inhibition",Potency
OC(c1ccc(Cl)cc1)C(CN1CCOCC1)c1ccccc1 (stereo unspecified),3.28% (inactive),
O=C(Nc1nncs1)c1cccc(S(=O)(=O)N2CCCCC2)c1,46.3% (inactive),
CC(C)CC[n+]1ccn(C2=C([O-])c3ccccc3C(=O)/C2=N\S(=O)(=O)c2ccccc2)c1,,11.2 µM (active)
CCc1ccc(OCC(O)CN2CCN(CCO)CC2)cc1 (stereo unspecified),6.29% (inactive),
Cc1ccccc1Nc1nnc(C)c(=O)[nH]1,12.9% (inactive),
C=C(C)COc1ccc(-c2nc(N)ncc2-c2ccccc2OC)c(O)c1,21.4% (inactive),
Cc1cc(O)c(C2(O)C(=O)Nc3ccccc32)cc1C (stereo unspecified),19.9% (inactive),
CCOc1ccc(N/C=C/C(=O)c2cc(OC)c(OC)c(OC)c2)cc1,26% (inactive),
O=C(/C=C/c1ccccc1[N+](=O)[O-])NCC1CCCO1 (stereo unspecified),16.2% [at 10 µM] (inactive),
O=C(COC(=O)Cc1ccc(F)cc1)Nc1cc(S(=O)(=O)N2CCOCC2)ccc1N1CCCC1,33.6% (inactive),
Cc1noc(C)c1/C=N/Nc1ccc2ccccc2n1,18.6% (inactive),
Brc1ccccc1CN1CCC(Cc2ccccc2)CC1,15.2% (inactive),
COc1ccccc1-c1nnc(NC(=O)c2cccc(N3C(=O)CCC3=O)c2)o1,,11.2 µM (active)
COc1ccc(CNc2nccs2)cc1,-17.8% (inactive),
CCN(C(=O)C1CCCN(c2nc(-c3ccc(OC)cc3)no2)C1)c1ccc(OC)cc1 (stereo unspecified),38.9% (inactive),
O=C(Nc1cnccn1)c1cccnc1,13.5% (inactive),
Cc1nn(-c2ccccn2)c2c1C(c1ccncc1)C1=C(CC(C)(C)CC1=O)N2 (stereo unspecified),-24.6% (inactive),
Cc1ccc(O)c(/C=N/NC(=O)COc2ccc3c(C)cc(=O)oc3c2)c1,,2.51 µM (active)
Fc1ccc(-c2ccc(NCCN3CCOCC3)nn2)cc1,20% (inactive),
CCOC(=O)c1c(C(C#N)C#N)cc(C)nc1C,-1.43% [at 10 µM] (inactive),
CCc1ccccc1NC(=O)CSc1nnc(-c2ccncc2)o1,-2.45% (inactive),
Cc1cccc(C(=O)NCCCN(C)CCCNC(=O)c2cccc(C)c2)c1,-5.29% (inactive),

SMILES,"activity change, negative = inhibition",Potency
COc1ccc(NC(=O)C2C3CCC(O3)C2C(=O)O)cc1OC (stereo unspecified),-29.4% (inactive),
COc1cccc(Cn2cc(/C=N/NC(=O)c3cc(O)cc(O)c3)c3ccccc32)c1,-0.821% (inactive),
Cc1ccc(NC(=O)NNC(=O)c2sccc2-n2cccc2)cc1,0.775% (inactive),
O=C(CN1CCCCCC1)Nc1ccc(S(=O)(=O)N2CCCCC2)cc1,-0.816% (inactive),
CC(O)CNCCOc1cccc(Oc2ccccc2)c1 (stereo unspecified),-10.9% (inactive),
O=C(NC(=S)NC1CCS(=O)(=O)C1)c1cccc([N+](=O)[O-])c1 (stereo unspecified),-27.1% (inactive),
O=C(O)c1cccc(S(=O)(=O)Nc2ccc(O)cc2Sc2nc3ccccc3s2)c1,,10 µM (active)
CCOc1ccccc1NS(=O)(=O)c1cc2c3c(c1)C(C)C(=O)N3CCC2 (stereo unspecified),8.24% (inactive),
CC(=O)NCCc1ccc(S(=O)(=O)Nc2ccc(C)c(S(=O)(=O)N3CCOCC3)c2)cc1,-14.7% (inactive),
COc1ccc2[nH]cc(/C=C(/C#N)S(=O)(=O)c3ccccc3)c2c1,,7.08 µM (active)
O=C(Nc1nnc(C2COc3ccccc3O2)o1)c1ccc(F)cc1 (stereo unspecified),,0.562 µM (active)
O=[N+]([O-])/C=C/c1ccc2c(ccn2Cc2ccccc2)c1,,12.6 µM (active)
COc1cc(NC(=S)NCc2ccc(S(N)(=O)=O)cc2)cc(OC)c1,3.21% (inactive),
CCN1CCN(c2cc3nc(C)n(Cc4ccccc4)c(=O)c3cc2NC(=O)c2ccccc2F)CC1,,11.2 µM (active)
Cc1ccc(S(=O)(=O)NCC2CCC(C(=O)N3CCOCC3)CC2)cc1 (stereo unspecified),1.41% (inactive),
O=C(COc1ccc(Cl)cc1Cl)N/N=C/c1ccccn1,,12.6 µM (active)
NC(=O)Cn1cc(/C=N\NS(=O)(=O)c2ccccc2)c2ccccc21,22.4% (inactive),
CN1CCN(C(=O)C(=O)c2cn(CC(=O)N3CCCC3)c3ccccc23)CC1,0.0969% (inactive),
CC(=O)c1ccc2c(c1)OCCOCCOc1ccc(C(C)=O)cc1OCCOCCO2,25% (inactive),
c1ccc(CCN2CN=C(Nc3nc4ccccc4o3)NC2)cc1,0% (inactive),
COc1ccccc1OCCNCC(O)COc1cccc2[nH]c3ccccc3c12 (stereo unspecified),,inactive and 1 µM (active)
CC(C)C(c1nnnn1C1CCCCC1)N1CCN(C(=O)c2ccco2)CC1 (stereo unspecified),18.9% (inactive),

SMILES,"activity change, negative = inhibition",Potency
CC(C)(C)c1ccc(C(=O)N2CCN(CCNC(=O)C(=O)Nc3ccc(F)cc3)CC2)cc1,42.6% (inactive),
O=C1NC(=O)C(c2ccc(Cl)cc2)N1 (stereo unspecified),1.34% (inactive),
COc1cccc(CNC(=O)CCCC(=O)Nc2cccc([N+](=O)[O-])c2)c1,34.9% (inactive),
COc1ccc(OC)c(C2C3=C(N=c4s/c(=C\c5cccc(O)c5)c(=O)n42)c2ccccc2CC3)c1 (stereo unspecified),,12.6 µM (active)
COc1ccc(NS(=O)(=O)c2cccc3nsnc23)cc1Cl,20.8% (inactive),
O=C(Nc1ccccc1Cl)Nn1cnnc1,-16.9% (inactive),
O=C(NCCS(=O)(=O)N1CCN(c2ccccc2F)CC1)c1ccc(Br)o1,14.8% (inactive),
CC1CCCC(C)N1C(=O)CSc1nnnn1C1CCCC1 (stereo unspecified),5% (inactive),
Cc1c(C(=O)NC(C)C2CC3CCC2C3)cccc1[N+](=O)[O-] (stereo unspecified),-0.665% (inactive),
C/C(=N\NC(=O)c1ccc2ccccc2c1)c1cccnc1,-21.8% (inactive),
Cc1ccc(-n2[nH]c(C)c(/C=N/N3C(=O)c4cccc5cccc(c45)C3=O)c2=O)cc1,,6.31 µM (active)
CCOc1cc(/C=C/c2nc3ccccc3c(=O)[nH]2)cc(Br)c1OC,28.2% (inactive),
O=C(Nc1cccc(-n2cnnn2)c1)c1cccnc1,12.2% (inactive),
C/C(=N\N(C)C)c1ccc(OCCOc2ccc([N+](=O)[O-])cc2)cc1,26% (inactive),
CCCOc1ccc(Cc2c(O)nc(N)[nH]c2=O)cc1C,1.22% (inactive),
O=C(NC1CCN(Cc2ccccc2)CC1)c1cc(Br)c(Br)[nH]1,6.64% (inactive),
O=C(NCCc1ccccc1Cl)C1CCC(=O)N(CCCc2ccccc2)C1 (stereo unspecified),4.06% (inactive),
CCOC(=O)c1ccccc1NC(=O)COC(=O)CCC(=O)N1CCOCC1,2.27% (inactive),
O=C(Nc1cn(-c2ccccc2)nc1-c1ccccc1)c1ccccc1,28.8% (inactive),
COc1ccc(NC(=S)N2CCc3cc(OC)c(OC)cc3C2)cc1,0.935% (inactive),
COc1ccc(CCNS(=O)(=O)c2ccc(F)cc2)cc1OC,18.7% (inactive),
CN(C)Cc1c(C(=O)N/N=C/c2ccccc2OCc2ccc(F)cc2)nnn1-c1nonc1N,-4.75% (inactive),

SMILES,"activity change, negative = inhibition",Potency
O=c1[nH]cnc2c1c(-c1ccccc1)cn2-c1ccc(F)cc1,18.3% (inactive),
CC(=O)Cc1nsc(NC(=O)c2csc3c2CCCC3)n1,25% (inactive),
COC(=O)COc1ccc2oc(=O)cc(C)c2c1,-35% (inactive),
O=C1CCC(C(=O)N2CCC(O)(c3ccccc3)CC2)CN1CCc1ccccc1 (stereo unspecified),1.71% (inactive),
OC(c1nc2ccccc2[nH]1)C(O)C(O)C(O)c1nc2ccccc2[nH]1 (stereo unspecified),20.1% (inactive),
CCc1ccc(N(CC(=O)Nc2sc3c(c2C(=O)OC)CCCC3)S(C)(=O)=O)cc1,67.7% (inactive),
Cc1ccc(/C=N/NC(=O)CNC(=O)COc2ccccc2)o1,14.7% (inactive),
CCOC(=O)CCNC(=O)N1CCCC(C(=O)c2ccccc2SC)C1 (stereo unspecified),25.3% (inactive),
Cc1cc(C)cc(OCC(=O)NC(C)c2ccccc2)c1 (stereo unspecified),24.4% (inactive),
COc1cccc(CNC(=O)c2cccnc2Sc2ccc(Cl)cc2)c1,16.6% (inactive),
Cc1ccc(OCC(=O)NC(C)c2ccccc2)cc1C (stereo unspecified),27% (inactive),
CSc1ccccc1NC(=O)c1cc(Cl)sc1Cl,16.4% (inactive),
Cc1ccc(OCC(=O)c2cc(C)n(Cc3ccco3)c2C)c([N+](=O)[O-])n1,-33.6% (inactive),
CCCn1c(C(C)Nc2nc(-c3ccc(C)cc3)cs2)nc2cc(Cl)c(N3CCCCC3)cc21 (stereo unspecified),,7.08 µM (active)
COC(=O)Cc1[nH]n(-c2nc3ccccc3s2)c(=O)c1C(C)=Nc1ccc(OC)cc1,-5.29% (inactive),
O=C1NC(c2cccc(Cl)c2)Nc2ccccc21 (stereo unspecified),19.6% (inactive),
COc1cccc(CNC(=O)CN(C)S(=O)(=O)c2ccc3c(c2)c(=O)n(C)c(=O)n3C)c1,-14.9% (inactive),
C=CCc1ccccc1OCC(=O)N/N=C/c1ccccc1OCC,0.433% (inactive),

# Reference: PubChem BioAssay AID2551 (National Center for Advancing Translational Sciences (NCATS), 2010)
